B1: PhoQ; a variant is named by its letters at X, in order, P23837 (parent)
chain: MKKLLRLFFPLSLRVRFLLATAAVVLVLSLAYGMVALIGYSVSFDKTTFRLLRGESNLFYTLAKWENNKLHVELPENIDKQSPTMTLIYDENGQLLWAQRDVPWLMKMIQPDWLKSNGFHEIEADVNDTSLLLSGDHSIQQQLQEVREDDDDAEMTHSVAVNVYPATSRMPKLTIVVVDTIPVELKSSYMVWSWFIYVLSANLLLVIPLLWVAAWWSLRPIEALAKEVRELEEHNRELLNPATTRELTSLVRNLNRLLKSERERYDKYRTTLTDLTHSLKTPLXXLQXXLRSLRSEKMSVSDAEPVMLEQISRISQQIGYYLHRASMRGGTLLSRELHPVAPLLDNLTSALNKVYQRKGVNISLDISPEISFVGEQNDFVEVMGNVLDNACKYCLEFVEISARQTDEHLYIVVEDDGPGIPLSKREVIFDRGQRVDTLRPGQGVGLAVAREITEQYEGKIVAGESMLGGARMEVIFGRQHSAPKDE

In all, about 140,000 sequences were measured (“enrichment ratio after two sorts for PhoP signalling”: median about 0, highest 2% from about 11 on). The sample holds the highest values, similar sequences and a random draw of the others, so the mix is not that of the screen. A value given as a limit tells only on which side of the number the result lay.

The assay covers variants of B1. Kind of assay: enrichment ratio after two sorts for PhoP signalling (ratio (wild type AVST 3.29)); higher = more functional. The following applies: with PhoP (E. coli).
Take NHND: the enrichment ratio is at most 0.25. In the case of SHND, the enrichment ratio is at most 0.25. To AKND belongs at most 0.25.

On to THND, for which the enrichment ratio is 29.6. The value for MKND was at most 0.25.

With TKND, the enrichment ratio was 12.6.

Consider DRLD, for which the enrichment ratio was at most 0.25. The value for HSGG was at most 0.25; that for FKNI was at most 0.25.

On to NEDI, for which the enrichment ratio was at most 0.25. To NKAR belongs at most 0.25; to FVHD, at most 0.25; to WDYC, at most 0.25. As for AMTE, the enrichment ratio is 15.1. With AKTE, the enrichment ratio was at most 0.25.

Regarding AMPE, the enrichment ratio was at most 0.25. Take AITE: the enrichment ratio was at most 0.25.

For NMCL, the enrichment ratio was at most 0.25. To AMCE belongs 67.3; to AMIE, at most 0.25. The value for AMNL was 3.05; that for AMCS was 5.27; that for AMCK was at most 0.25. For the variant AMCI, the enrichment ratio amounted to 14.1. To AMCL belongs 15.7. Regarding PGVP, the enrichment ratio is at most 0.25.

For the variant HSSS, the enrichment ratio was at most 0.25. To DNCF belongs at most 0.25; to HRPL, at most 0.25; to NSCR, at most 0.25. To ILKS belongs at most 0.25; to APIM, at most 0.25; to QGSM, 9.07. The value for AMCA was 19.4; that for AMPI was 0.985; that for AMPA was at most 0.25.

Turning to MMHC, the enrichment ratio was at most 0.25.

NQIQ: the enrichment ratio is at most 0.25. To GDIQ belongs 17.5; to GDNT, at most 0.25; to GNIQ, 9.19.

Turning to GQIQ, the enrichment ratio is 14.9. The value for GDHQ was at most 0.25; that for GDHP was 1.16. The value for GDIT was 14; that for GDLT was at most 0.25. To VNKQ belongs at most 0.25. Consider GRCH, for which the enrichment ratio is at most 0.25. Consider YDLC, for which the enrichment ratio is at most 0.25. To IFMM belongs at most 0.25. Consider AGLM, for which the enrichment ratio came out at 6.12. The value for HGLM was 16.4; that for RGLM was at most 0.25.

For CFLM, the enrichment ratio is at most 0.25. To SGFA belongs at most 0.25. With NGLM, the enrichment ratio worked out at 13.2. As to SGFM, the enrichment ratio is 5.94. To GGLM belongs 2.85. The value for SGLM was 17.9; that for HRLM was at most 0.25; that for TGLM was 26.9. Consider HFLM, for which the enrichment ratio was at most 0.25. The value for RWIP was at most 0.25; that for VHKL was at most 0.25. The value for MHLQ was at most 0.25. To DMYA belongs at most 0.25. As for SEHG, the enrichment ratio is at most 0.25. As to VTGQ, the enrichment ratio is at most 0.25. To YERP belongs at most 0.25.

RWVH: the enrichment ratio was at most 0.25. Turning to EIKR, the enrichment ratio is at most 0.25. The value for WPFI was at most 0.25. The value for MTAY was 4.94.

Consider IGLM, for which the enrichment ratio turned out to be 14.

For IGFA, the enrichment ratio was at most 0.25. The value for IGLA was at most 0.25; that for QFWE was at most 0.25; that for ANHE was at most 0.25. To ANIE belongs at most 0.25; to ANPI, at most 0.25; to ANCA, 44.6. To ADSE belongs at most 0.25; to AKSE, at most 0.25; to ANSE, 11.5.

In the case of ANCE, the enrichment ratio amounted to 56. As to TGII, the enrichment ratio was at most 0.25. To ANHV belongs at most 0.25; to AGID, at most 0.25. On to AGII, for which the enrichment ratio came to 33.2. The value for LPYL was at most 0.25; that for MLTL was 8.8; that for YPKQ was at most 0.25. The value for RNCE was at most 0.25; that for IICI was at most 0.25; that for MPFW was at most 0.25. The value for LFPW was at most 0.25; that for RNAC was at most 0.25. Regarding NMMW, the enrichment ratio was at most 0.25. To QIFK belongs at most 0.25; to QINA, at most 0.25. The value for QQLA was at most 0.25. The value for PAGS was at most 0.25.

Turning to FDMV, the enrichment ratio was at most 0.25.

ANFA: the enrichment ratio was at most 0.25.

On to ADMV, for which the enrichment ratio was 35.3. As to LNLC, the enrichment ratio is at most 0.25. The value for AIMV was 5.05. To GNLH belongs 1.09. As to ANLH, the enrichment ratio came out at 13. As for ADLH, the enrichment ratio was determined as 5.09. The value for AHLC was at most 0.25; that for ANCI was 19.9; that for ANHF was at most 0.25. The value for ANLC was 22.4; that for MAIR was at most 0.25; that for TWDF was at most 0.25. To QNMP belongs at most 0.25. On to QKNG, for which the enrichment ratio was at most 0.25. To VWKN belongs at most 0.25.

On to TWHE, for which the enrichment ratio was at most 0.25. As to ANAW, the enrichment ratio was at most 0.25. For the variant EGLC, the enrichment ratio was at most 0.25. To GNSI belongs 4.37; to LNSI, at most 0.25; to AGIV, 14.4. Turning to ANYR, the enrichment ratio was at most 0.25.

Consider ADYV, for which the enrichment ratio was at most 0.25. The value for ANSI was 18; that for AGIS was 2.92; that for AGWV was at most 0.25. The value for ADNS was at most 0.25; that for ANNS was 12.9; that for ADIV was 12.5. For AIIV, the enrichment ratio is 3.98.

For EFTF, the enrichment ratio was at most 0.25. The value for GVQP was at most 0.25; that for PEHG was at most 0.25.

On to WTQP, for which the enrichment ratio was at most 0.25. The value for TWFQ was at most 0.25; that for QNLY was at most 0.25; that for KERI was at most 0.25. To KAIG belongs at most 0.25; to RCHM, at most 0.25; to ANIV, 13.7. ANIS: the enrichment ratio amounted to 4.66.

As to ANHN, the enrichment ratio is at most 0.25. To HKAP belongs at most 0.25; to SKLF, 11. The value for SKLM was 16.3. To SKVM belongs 19.7; to SKLA, 8.7; to SKVA, 1.14.

As to NDKA, the enrichment ratio is at most 0.25.
